Where “and” joins values, the source holds several entries; their conditions need not be identical. Equal values may be shown once. The whole screen tested about 16,000 compounds, of which about 4,000 (25%) were called active. Another 26% or so got no clear call; they are omitted. The call rests on the fitted dose curve; in most records, active means well fitted curve in the direction sought with a large enough effect; inconclusive means small, poorly fitted or top-dose-only effect, or effect the other way; inactive means no such curve, though single readings can be large or run the other way. Only a sample is shown. Where a structure was tested more than once in an assay, its records may differ in their call.
Biological target: Cytochrome P450 2C9 (Homo sapiens) (UniProt P11712)
Assay: Cytochrome panel assay with activity outcomes
Details: recombinant CYP, pro-luciferin dealkylation, luminescence, p450-cyp2c9; series mostly up to 57.1 µM; activity, negative = inhibition: at the top concentration
On the % scale 0 is the no-effect control and ±100 the full control effect.

Chain of Cytochrome P450 2C9 (Homo sapiens) (P11712 whole entry, looked up): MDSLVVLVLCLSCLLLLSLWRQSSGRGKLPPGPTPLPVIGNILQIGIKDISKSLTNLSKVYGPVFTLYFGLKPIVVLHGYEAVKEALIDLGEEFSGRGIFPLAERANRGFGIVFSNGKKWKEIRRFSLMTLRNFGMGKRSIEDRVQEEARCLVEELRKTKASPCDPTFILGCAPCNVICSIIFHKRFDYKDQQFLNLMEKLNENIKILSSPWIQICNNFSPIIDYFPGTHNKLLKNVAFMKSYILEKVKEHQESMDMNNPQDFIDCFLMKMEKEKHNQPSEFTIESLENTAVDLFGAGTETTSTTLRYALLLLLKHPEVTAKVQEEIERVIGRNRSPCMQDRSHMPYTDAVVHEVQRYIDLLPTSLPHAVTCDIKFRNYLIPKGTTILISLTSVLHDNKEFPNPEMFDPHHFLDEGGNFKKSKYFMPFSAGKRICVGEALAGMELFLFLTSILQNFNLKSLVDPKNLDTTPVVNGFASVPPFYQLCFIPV

SMILES | activity, negative = inhibition | AC50
CN1CC[C@@]2(CCCN(C(=O)c3ccncc3)C2)C1 | 2.79% (inactive) | 
NC(N)=NS(=O)(=O)c1ccc(N)cc1 | 8.95% [at 25.6 µM] (inactive) | 
CCc1ccccc1NC(=S)NC1CC2CCC(C1)N2Cc1ccco1 (stereo unspecified) | 19.7% (inactive) | 
c1cc(CCN2CCCCC2)ccn1 | 3.53% [at 11.4 µM] (inactive) | 
COCCCNC(=S)NC1CC2CCCC(C1)N2Cc1cccs1 (stereo unspecified) | 25% (inactive) | 
OC(c1ccccc1)(c1ccccc1)C1CCCN1 (stereo unspecified) | -17.9% (inactive) | 
C[C@H](N)Cc1c[nH]c2ccc(OCc3cccs3)cc12 | inactive | 
N#Cc1ccc(CN2CC[C@@]3(CCCNC3)C2)cc1 | -13.8% (inactive) | 
O=C1C2CCN(CC2)C1(CO)CO | -2.93% [at 11.4 µM] (inactive) | 0.0631 µM (active)
Clc1ccc([C@@H](OCCN2CCCCC2)c2ccccc2)cc1 | -7.32% [at 25.6 µM] (inactive) | 
c1ccc(CCN2CCOCC2)nc1 | -0.553% [at 11.4 µM] (inactive) | 
COC(=O)[C@H]1[C@@H](c2ccccc2)[C@@]2(c3ccccc3)Oc3ccccc3[C@@]1(O)[C@@H]2O | -12.5% [at 11.4 µM] (inactive) | 
NS(=O)(=O)c1cc([C@@]2(O)NC(=O)c3ccccc32)ccc1Cl | -0.302% [at 25.6 µM] (inactive) | 
O=C1C=CC(=O)c2c1ccc1c2ccc2ccccc21 |  | 1.26 µM (active)
Fc1ccc(C(OCCN2CCN(C/C=C\c3ccccc3)CC2)c2ccc(F)cc2)cc1 |  | 7.94 µM (active)
O=C(CNS(=O)(=O)c1ccc(Br)s1)N1CCC2(CC1)OCCO2 |  | 11.2 µM (active)
CC(=O)Nc1ccccc1C(=O)OCc1ccc(C(=O)c2ccccc2)cc1 |  | 3.55 µM (active)
COc1ccccc1CN1CC[C@@]2(CCCN(C(=O)Oc3ccccc3)C2)C1 | -9.71% (inactive) | 
O=[N+]([O-])c1cc(-c2ccc([As](=O)(O)O)cc2)ccc1[As](=O)(O)O | 16.8% [at 11.4 µM] (inactive) | 
O=C(C[n+]1ccc2ccccc2c1)c1ccc2ccc3ccccc3c2c1 | 16.4% [at 11.4 µM] (inactive) | 
NC(=O)CN1C[C@@H](O)CC1=O | 17.9% (inactive) | 
N[C@H](CP(=O)(O)O)C(=O)O | 1.7% (inactive) | 
C[N+]1(C)C2CC[C@H]1CC(OC(=O)[C@@H](CO)c1ccccc1)C2 (stereo partly specified) | 8.36% [at 11.4 µM] (inactive) | 
CCC1(CCSC(=N)N)C(=O)NC(=O)NC1=O | 12.6% [at 11.4 µM] (inactive) | 
CCN1C[C@@]2(COC)[C@H]3[C@@H](OC)[C@H]4C1[C@@]3([C@H](OC)C[C@@H]2O)[C@H]1C[C@@]2(O)[C@@H](OC(=O)c3ccccc3)[C@@H]1[C@@]4(OC(C)=O)[C@H](O)[C@@H]2OC | 5.31% [at 25.6 µM] (inactive) | 
Cc1nc2ccccc2c(=O)n1-n1cnnc1 | -22.4% (inactive) | 
N[C@H](CCl)C(=O)O | inactive | 
COc1cc(-c2ccc(=O)[nH]n2)ccc1OC(F)F | -1.03% [at 25.6 µM] (inactive) | 

SMILES | activity, negative = inhibition | AC50
CC[C@@H]1CN2CCc3cc(OC)c(OC)cc3[C@H]2C[C@@H]1C[C@@H]1NCCc2cc(O)c(OC)cc21 | inactive | 
O=P(O)(O)C(Cl)(Cl)P(=O)(O)O | -14.4% (inactive) | 
N[C@H](CCCP(=O)(O)O)C(=O)O | -3.94% (inactive) | 
O=C1N[C@@]2(CN3CCC2CC3)C(=O)N1CN(Cc1ccccc1)c1ccccc1 | -7.38% [at 11.4 µM] (inactive) | 
C[C@@H]1Cc2cc3c(cc2C(c2ccc(N)cc2)=NN1)OCO3 |  | 25.1 µM (active)
CN(C)C(=O)Oc1cc(OC(=O)N(C)C)cc([C@@H](O)CNC(C)(C)C)c1 | -9.69% [at 25.6 µM] (inactive) | 
Clc1cc(I)cc(Cl)c1NC1=NCCN1 | 8.41% (inactive) | 
CC(C)CCn1c(N)c(C(=O)NCc2cccs2)c2nc3ccccc3nc21 |  | 10 µM (active)
O=[As](O)(O)c1ccc2nc3cc([As](=O)(O)O)ccc3nc2c1 | 1.65% [at 11.4 µM] (inactive) | 
C[N+]1(C)CCO[C@@](O)(c2ccc(-c3ccc([C@]4(O)C[N+](C)(C)CCO4)cc3)cc2)C1 | -5.58% (inactive) | 
NC[C@@H](Cc1ccccc1)P(=O)(O)O | 22.3% [at 11.4 µM] (inactive) | 
O=C(O)C1=CCCN(CCOC(c2ccc(C(F)(F)F)cc2)c2ccc(C(F)(F)F)cc2)C1 |  | 2.51 µM (active)
Nc1ccc(S(=O)(=O)c2ccc(NCN3C(=O)NC(=O)C(=O)C3=O)cc2)cc1 | 7.48% [at 11.4 µM] (inactive) | 
c1ccc(C[C@@H](c2ccccc2)N2CCCCC2)cc1 | -0.583% (inactive) | 
C[C@@]12CC[C@H]3[C@@H](CC[C@@H]4C[C@H]5S[C@H]5C[C@]43C)[C@H]1CC[C@H]2O |  | 0.00501 µM (active)
CC[C@]1(OC(=O)CN)C(=O)OCc2c1cc1n(c2=O)Cc2cc3ccccc3nc2-1 | 6.92% [at 11.4 µM] (inactive) | 
c1cc(CN2CCCC3(CCNCC3)C2)ccn1 | -28.9% (inactive) | 
Cc1ccc(S(=O)(=O)N[C@@H](CCCCN)C(=O)CCl)cc1 | -3.85% (inactive) | 
CC(C)c1c(CN(C)[C@@H](C)Cc2ccccc2)n(C)n(-c2ccccc2)c1=O |  | 7.94 µM (active)
CC1=NN(c2ccc(S(=O)(=O)O)cc2C)C(=[OH+])[C@H]1N=Nc1cc(S(=O)(=O)O)ccc1C(=O)O.O.[Cr] | -5.47% [at 11.4 µM] (inactive) | 
NC(N)=Nc1ccc2[nH]c3c(c2c1)C[C@]1(O)[C@@H]2Cc4ccc(O)c5c4[C@]1(CCN2CC1CC1)[C@@H]3O5 | 0.123% (inactive) | 
Cc1o[nH]c(=O)c1C[C@H](N)C(=O)O |  | inactive and 10 µM (active)
CC(C)n1cnc2c(C(=O)N[C@H]3CN4CCC3CC4)cc(Cl)cc21 |  | 0.398 µM (active)
CC[N+](CC)(CCNC(=O)C(=O)NCC[N+](CC)(CC)Cc1ccccc1Cl)Cc1ccccc1Cl | -3.12% (inactive) | 
C[C@@]12CC[C@@H]3[C@H](CCC4=CC(=O)CC[C@]43C)[C@@H]1CC[C@@H]2C(=O)Cn1cnc2c(=S)nc[nH]c21 | -11.6% [at 11.4 µM] (inactive) | 
Nc1nnnn1CCO | -3.83% [at 11.4 µM] (inactive) | 
O=C(O)C(C(=O)O)P(=S)(S)c1ccccc1 (stereo unspecified) | 4.02% [at 11.4 µM] (inactive) | 
